Hits are enriched below; roughly 19% of the tested compounds scored in any of these assays.
HT1080 IDH1KD tx – kills HT-1080 cells with IDH1 knockdown | HT-1080 IDH1 knockdown viability, ATP luminescence, 48 h | Potency, µM (top dose mostly 46.1 µM), for inactives: at the top dose activity, negative = toxicity, usual class: cytotoxic | 360,000 tested, 2% active;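 also: potency is read from the fitted curve at half-maximal effect; 0% = DMSO wells and -100% = cell-free medium wells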
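IDH1KD HT-1080 cells, 750/well, RPMI + 5% FBS; compound pinned after 2 h settling; 48 h, 37 °C; CellTiter-Glo luminescence; % activity normalised to DMSO and no-cell wells; curves fitted, classed by r2 and efficacy.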
TDP1 cell noCPT – qHTS for Inhibitors of human tyrosyl-DNA phosphodiesterase 1 (TDP1): qHTS in cells in absence of CPT; DT40 Tdp1-/- hTDP1 cells, no CPT, ATP luminescence, 48 h; Potency, µM (titrated, usually from 46.2 µM), without a hit: top-dose activity change, negative = growth inhibition, usual class: inhibitors; 420,000 tested, 15% active; AID 686978, 2013; also: potency is read from the fitted curve at half-maximal effect; nearly all actives have a fitted effect of over 55% in size
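Luminescent ATP content (CellTiter-Glo) served as the growth readout. Knockout chicken DT40 cells expressing human TDP1 were exposed to compounds without camptothecin for a minimum 48 hr at 37 °C.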
IL1B secr inh – blocks inflammasome-driven IL-1 beta release; activity change, % at 57.5 µM; THP-1 LPS/ATP IL-1B secretion, AlphaLISA, 16 h; stronger effect = lower value; 360,000 tested, 4.7% active; in the data active = activity change below about -50%; inconclusive = mostly about -30% to -49%
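THP-1 cells pretreated 1 hr with compounds (up to 57.5 uM final), then stimulated with LPS (250 ng/mL final) plus ATP (1.25 mM final); secreted IL-1B measured by AlphaLISA after 16 hr, decreased signal indicating inhibition.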
HT1080NT lethal – kills 2HG-producing HT-1080-NT fibrosarcoma cells. HT-1080-NT fibrosarcoma viability, CellTiter-Glo ATP luminescence, 48 h. Potency, µM (doses to about 46.1 µM), without a hit: top-dose activity, negative = less viability, actives largely listed as cytotoxic. 360,000 tested, 1.6% active;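 also: NT is the 2HG producing partner of a matched IDH1 knockdown line; potency is read from the fitted curve at half-maximal effect; 0% = DMSO-treated cells and -100% = media-only wells without cells; nearly all actives have a fitted effect of over 55% in size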
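Fibrosarcoma NT cells, 750 per well in 5% FBS RPMI, were exposed to compound for 48 hours. Viability: CellTiter-Glo luminescence.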
uPA generation – blocks generation of uPA at the cell surface; 330,000 tested, 0.31% active; AID 540303; Potency, µM (top dose mostly 38.3 µM), for the others: at the highest dose activity change, negative = inhibition, usual class: inhibitors; cell surface uPA generation assay, qHTS; active = well fitted inhibition curve with a large enough effect; inconclusive = small, poorly fitted or top-dose-only effect; inactive = no such curve, though single readings can be large or run the other way; tested in mouse RAW 264.7 cells; also: potency is read from the fitted curve at half-maximal effect; nearly all actives have a fitted effect of over 55% in size
TDP1 cell CPT – growth inhibition of DT40 Tdp1-/-;hTDP1 cells with camptothecin (screen for TDP1 inhibitors) | chicken DT40 Tdp1-/-;hTDP1 cells + 20 nM CPT, ATP luminescence, 48 h | Potency, µM (doses to about 46.2 µM), without a hit: at the highest dose activity change, negative = growth inhibition, most hits filed as inhibitors | 420,000 tested, 12% active | AID 686979; also: potency is read from the fitted curve at half-maximal effect; nearly all actives have a fitted effect of over 55% in size
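Cell growth measured by CellTiter-Glo luminescence after a minimum 48 h, 37 C compound exposure with 20 nM CPT in Tdp1-knockout DT40 cells stably expressing hTDP1, seeded 400/well; qHTS titration format.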
An asterisk follows results filed as active; i = inactive; ? = inconclusive; nt = no result given; [ ] = remark or other dose. Unless noted, calls follow the shape of the dose curve; as a rule, active = well fitted curve in the direction sought with a large enough effect; inconclusive = small, poorly fitted or top-dose-only effect, or another doubt; inactive = no such curve, though single readings can be large; an effect the other way counts as inactive or inconclusive. Unless noted, % is scaled to controls: 0 for no effect and ±100 for the full control effect.

SMILES | HT1080 IDH1KD tx | TDP1 cell noCPT | IL1B secr inh | HT1080NT lethal | uPA generation | TDP1 cell CPT
CCN(C(=O)Cc1c(C(=O)O)[nH]c2ccccc12)c1ccc(OC)cc1 | 3.3% | 0.2% | 27.5 | 1.2% | -0.4% | 2.6%
CCOC(=O)C1=C(C)NC(C)=C(C(=O)OCC)C1C(=O)OCC(=O)NCc1ccccc1OC | -2.9% | ? | ? | 2.4% | -4.1% | ?
CCC1CN(CCC(=O)N2CCN(c3ncccn3)CC2)Cc2cc(OC)ccc2O1 (centres undefined) | nt | -13.6% | nt | nt | nt | -2.9%[9.04 µM]
COc1ccc(NC(=O)c2ccc3[nH]c(C)cc(=O)c3c2)cc1 | nt | -17.3% | nt | nt | nt | 0.9%
COc1ccc(C2=Nc3ccc(OC(F)(F)F)cc3NC(c3cccnc3)=N2)cc1 | nt | 6.51µM* | nt | nt | nt | 10.3µM*
CS(=O)(=O)c1ncc(Cl)c(C(=O)Nc2ccc(OC(F)F)cc2)n1 | 13µM* | 1.16µM* | -98.6* | ? | -14.0% | 0.82µM*
COc1ccc(CN(C(=O)c2ccc3c(c2)OCCO3)C(C(=O)NC2CCCCC2)c2ccc3ncccc3c2)cc1 (centres undefined) | 4.8%[9.24 µM] | 18.4µM* | 12.8 | -29.6% | -8.3% | ?
Cc1ccc(C23CC4CC(CC(C(=O)NN)(C4)C2)C3)cc1 | -7.8% | -2.5% | 0.0 | -9.5% | -8.8% | -21.0%
Cc1cc(C)nc(S/C=C/C(=O)c2ccccc2F)n1 | 2.91µM* | 3.66µM* | ? | 3.66µM* | -6.3% | 2.06µM*
O=C(N/N=C/c1ccc(F)cc1)c1c(O)c2ccccc2[nH]c1=O | -0.4% | 5.17µM* | 0.0 | -2.3% | -0.6% | 4.61µM*
Cc1cccn2c(=O)cc(CSc3nnc(NC(=O)C(C)C)s3)nc12 | nt | -14.2% | nt | nt | nt | -4.4%
Cc1ccc(S(=O)(=O)Oc2ccc(/C=C3/N=C(c4ccccc4)OC3=O)cc2)cc1 | -4.1% | ? | ? | -1.0% | 16.3% | ?
COc1ccc(NS(=O)(=O)c2cc3[nH]c(=O)c(=O)[nH]c3cc2C)cc1OC | nt | -7.6% | nt | nt | nt | 2.4%
C=CCN1C(=O)C(CC(=O)Nc2ccc(OCCC)cc2)N(CCCN2CCN(Cc3ccccc3)CC2)C1=S (centres undefined) | 16.4µM* | 20.6µM* | -67.2* | 16.4µM* | -2.1% | 23.1µM*
O=C(Cn1ncc2c(=O)oc3ccccc3c21)N1CCN(c2ccccn2)CC1 | ? | -16.5% | 21.5 | ? | 0.6% | 0.9%
CN1[C@@H](Cc2ccccc2)COc2cc(N3CCSCC3)ccc2S1(=O)=O | -14.0% | 16.4µM* | -12.0 | 2.6% | nt | ?
COC(=O)c1ccc2c(=O)n(C3CCCCC3)c(SCC#N)nc2c1 | -11.0% | 23.1µM* | -8.4 | -0.3% | -1.6% | 11.6µM*
O=C(NCCC1=CCCCC1)c1ccc(Cl)c(S(=O)(=O)N2CCCCC2)c1 | ? | 23.1µM* | -13.4 | -11.2% | -16.5% | 16.4µM*
COc1cccc(-c2cc3nc(NCCCN(C)C)n(C)c(=O)c3s2)c1 | ? | ? | -63.2* | ? | nt | ?
CCC1CCCCN1S(=O)(=O)c1ccc(NC(=O)c2cccs2)cc1 (centres undefined) | -29.5% | 16.4µM* | ? | ? | -1.9% | 23.1µM*
O=C(Nc1cc(Cl)ccc1N1CCOCC1)C1CC1 | 8.6% | -13.1% | -3.7 | 8.7% | -7.5% | -4.4%
CC(C)(C)C(=O)N1CCC2CC1c1cc(-c3ccc4c(c3)OCO4)ccc12 (centres undefined) | ? | 23.1µM* | -27.6 | ? | nt | ?
CC(NC(=O)c1cc2cc(F)ccc2[nH]1)c1ccccc1 (centres undefined) | -4.0% | ? | 41.0 | -7.4% | ? | 18.4µM*
O=C(CCC1CCCN(C(=O)Cc2cccc(F)c2)C1)N1CCN(c2ccccn2)CC1 (centres undefined) | -4.4% | -19.7% | 18.5 | -3.7% | -0.9% | -2.4%
Cc1sc2ncnc(N3CCC(C(=O)Nc4nnc(CC(C)C)s4)CC3)c2c1C | 1.3% | 23.1µM* | 15.2 | 5.5% | -1.5% | ?
SMILES | HT1080 IDH1KD tx | TDP1 cell noCPT | IL1B secr inh | HT1080NT lethal | uPA generation | TDP1 cell CPT
COc1ccc(CCNC(=O)CCn2c(=O)c3cccn3c3ccc(F)cc32)cc1OC | nt | 16.4µM* | nt | nt | nt | ?
COc1cc(C(=O)Oc2c(OC)cc(C(=S)N3CCOCC3)cc2OC)cc(OC)c1OC | 7.0% | 0.0% | 10.2 | 4.0% | -14.7% | -2.3%
COc1ccccc1NC(=O)COc1ccc(C(=O)NC2CCCc3ccccc32)cc1OC (centres undefined) | -9.4% | 7.31µM* | 33.0 | -18.2% | -3.1% | ?
CC(=O)C(Sc1nccc(-c2cccs2)n1)C(C)=O | 24.6% | 18.4µM* | -5.4 | 19.2% | -2.4% | ?
Cc1ccc(-c2cc(C(=O)NCCCN3CCCC3)c3ccccc3n2)cc1C | ? | 29.1µM* | -73.1* | ? | -1.4% | ?
CC(Nc1ccc(Br)cc1)C(=O)N/N=C/c1ccccc1OCc1ccccc1 (centres undefined) | -0.6% | ? | ? | 0.2% | -0.4% | ?
COc1ccc(C(CNC(=O)CCNS(=O)(=O)c2ccc(Br)cc2)N2CCCC2)cc1 (centres undefined) | 1.1% | ? | -17.3 | -0.2% | 8.5% | ?
Cc1nnc(SCC2=C(C(=O)O)N3C(=O)C(NC(=O)Cn4cnnn4)[C@@H]3SC2)s1 (some centres undefined) | nt | 1.3% | nt | nt | nt | 7.8%
COc1cccc(CN(CCC(C)C)S(=O)(=O)c2cc(Br)ccc2Br)c1 | -1.6% | 16.4µM* | 13.3 | -4.1% | -10.0% | 18.4µM*
NS(=O)(=O)c1ccc(Nc2nc(-c3ccc(F)cc3)cs2)cc1 | 14.6µM* | 20.6µM* | -87.6* | ? | -1.9% | 18.4µM*
Nc1nonc1-c1nc2ccccc2n1Cc1ccc(F)cc1Cl | -2.4% | 20.6µM* | ? | -1.5% | ? | 20.6µM*
CCN(CC(=O)NCCCN1CCOCC1)S(=O)(=O)c1ccc(F)cc1 | 6.0% | 16.4% | 9.5 | 4.4% | -1.2% | 1.9%
COc1cc2c(cc1OC)C(COc1ccccc1OC)N(C(=O)c1ccc(S(=O)(=O)N3CCCC3)cc1)CC2 (centres undefined) | nt | ? | nt | nt | nt | 16.4µM*
COc1cc2c(cc1OC)[C@@H](NC(=O)CCc1ccccc1)[C@H](OCc1ccccc1)C2 | -12.3% | ? | -20.6 | -0.4% | 6.6% | 10.3µM*
CCOc1ccccc1NC(=O)c1ccc(C(=O)Nc2ccccc2OCC)cc1 | nt | -12.4% | nt | nt | nt | -11.3%
CSc1nn(Cc2cccc(F)c2)c(N(C(C)=O)C(C)=O)c1S(=O)(=O)c1ccccc1 | nt | ? | nt | nt | nt | -21.9%
CCOC(=O)COc1c(C(=O)OC)sc2ncccc12 | 10.0% | 4.1% | -6.5 | 13.8% | 1.3% | 3.7%
CC(=O)NS(=O)(=O)c1ccc(NC(=O)c2cc(-c3ccc(C)c(C)c3)nc3ccccc23)cc1 | -5.5% | -15.5% | 34.5 | -15.9% | 6.1% | 12.5%
CCN(c1ccccc1)S(=O)(=O)c1ccc(N2CCN(c3ccc(O)cc3)CC2)nc1 | -23.8% | 14.6µM* | ? | -6.7% | -4.1% | ?
C[C@H](CO)N1C[C@H](C)[C@@H](CN(C)Cc2ccc(F)cc2)Oc2ncc(Br)cc2C1=O | 14.7% | ? | 14.6 | 5.6% | nt | -23.5%

High-throughput results (PubChem)
